# Values joined by “and” are separate entries in the source; they are usually repeats but may differ in a detail not shown here. Identical values can stand only once. Results filed as inconclusive are left out. Entries that show only a call come without a potency. The source holds several records for some structures; these can differ, active in one and inactive in another. Active and inactive are the calls of the source. Unless noted, the call rests on the fitted dose curve; in most records, active means well fitted curve in the direction sought with a large enough effect in the repeat runs; inconclusive means weak or mixed curves; inactive means no such curve, though single readings can be large; an effect the other way counts as inactive or inconclusive.
# Experiments:
# [1] = qHTS assay to identify small molecule agonists of the hypoxia (HIF-1) signaling pathway - cell viability counter screen (AID 1224844; calls by dose curve; further: nearly all actives have a fitted effect of over 50% in size; further: potency means the concentration at half of the fitted maximal effect)
# How it was run: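 HRE-bla ME-180 cells, 2,000/well in 0.5% dialyzed FBS medium, treated 17 h at 37C with compounds. Viability read in the same wells as the bla reporter, by CellTiter-Glo luminescence after 30 min at room temperature.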
# [2] = qHTS assay to identify small molecule agonists of the hypoxia (HIF-1) signaling pathway (AID 1224846; active means well fitted activation curve with a large enough effect in the signal ratio in the repeat runs, not every such curve was filed as active; the % refers to the signal ratio)
# How it was run: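 HRE-bla ME-180 beta-lactamase reporter cells in medium with 0.5% dialyzed FBS, pre-incubated 5 h then exposed to compounds 17 h at 37C, 5% CO2; reporter induction read with CCF4-AM FRET substrate.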
# [3] = qHTS assay to identify small molecule agonists of H2AX - cell viability counter screen (AID 1224847; calls by dose curve; further: nearly all actives have a fitted effect of over 30% in size; further: potency means the concentration at half of the fitted maximal effect)
# How it was run: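 Wild-type CHO-K1 cells (10% FBS medium) were plated overnight at 37C, exposed to compounds at 15 concentrations for 3 hr at 37C (0.76% DMSO final), and viability was read as CellTiter-Glo luminescence after 30 min at room temperature.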
# [4] = qHTS assay to identify small molecule antagonists of the estrogen related receptor (ERR) signaling pathway from Tox21 library (AID 1224848); further: nearly all actives have a fitted effect of over 50% in size; further: potency means the concentration at half of the fitted maximal effect
# How it was run: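 Screening used an ERR reporter line supplied by NTP, exposed for 18 h at 37 C to library compounds delivered in DMSO. Signal was luciferase luminescence developed with ONE-Glo at room temperature for 30 min.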
# [5] = qHTS assay to identify small molecule agonists of the estrogen related receptor (ERR) signaling pathway from Tox21 library (AID 1224849; calls by dose curve; further: nearly all actives have a fitted effect of over 15% in size); details: ERR reporter cell line, ONE-Glo luciferase, 18 h
# How it was run: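 ERR reporter cells (NTP line) pre-incubated 6 hours at 37 C, then exposed to compounds for 18 hours at 37 C. ONE-Glo luciferase luminescence was read after 30 minutes at room temperature.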
# [6] = qHTS RealTime-Glo MT Cell Viability Assay in HepG2 cells - 24 hour (AID 1224867); further: nearly all actives have a fitted effect of over 50% in size
# How it was run: (§1)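 Real-time, nonlytic viability: 600 HepG2 cells/well mixed with NanoLuc enzyme plus prosubstrate; 5 h settle, compound (DMSO) added by pintool; luminescence monitored over 40 h at 37 C.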
# [7] = qHTS RealTime-Glo MT Cell Viability Assay in HEK293 cells - 32 hour (AID 1224868); further: nearly all actives have a fitted effect of over 50% in size; further: potency means the concentration at half of the fitted maximal effect
# How it was run: (§2)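 Cells + reagent dispensed (600 cells/well, HEK293) → 5 h at 37 C/5% CO2 → 23 nL compound in DMSO pinned → 40 h at 37 C → luminescence read at 0, 8, 16, 24, 32, 40 h.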
# [8] = A CellTox Green Cytotoxicity Assay to monitor cytotoxicity in HEK293 cells - 0 hour (AID 1224869); further: nearly all actives have a fitted effect of over 50% in size
# How it was run: (§3)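 HEK293 cells, 600/well, were preincubated 5 hours and then exposed to compounds at 37 C for up to 40 hours. A cell-impermeant cyanine dye staining dead-cell DNA was read by fluorescence at 0, 8, 16, 24, 32 and 40 h time points.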
# [9] = qHTS RealTime-Glo MT Cell Viability Assay in HepG2 cells - 40 hour (AID 1224870); further: nearly all actives have a fitted effect of over 50% in size; further: potency means the concentration at half of the fitted maximal effect
# How it was run: (§4)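 HepG2 cells mixed with RealTime-Glo MT reagents (NanoLuc plus cell-permeant prosubstrate) were seeded at 600 cells/well, incubated 5 h at 37 C/5% CO2, then pinned with compounds in DMSO; nonlytic luminescence tracked viability during 40 h treatment.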
# [10] = A CellTox Green Cytotoxicity Assay to monitor cytotoxicity in HEK293 cells - 40 hour (AID 1224871); further: nearly all actives have a fitted effect of over 45% in size; further: potency means the concentration at half of the fitted maximal effect
# How it was run: as §3
# [11] = qHTS RealTime-Glo MT Cell Viability Assay in HepG2 cells - 8 hour (AID 1224873); further: nearly all actives have a fitted effect of over 55% in size; further: potency means the concentration at half of the fitted maximal effect
# How it was run: as §4
# [12] = qHTS RealTime-Glo MT Cell Viability Assay in HEK293 cells - 40 hour (AID 1224874); details: RealTime-Glo luminescence; max response: stronger effect = lower value; further: nearly all actives have a fitted effect of over 50% in size; further: potency means the concentration at half of the fitted maximal effect
# How it was run: (§5)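 600 cells/well were plated with the nonlytic NanoLuc/prosubstrate reagent, pre-incubated 5 h, then given 23 nL of compound in DMSO. Incubation at 37 C for 40 h, with luminescence from viable-cell-reduced substrate read repeatedly from 0 h.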
# [13] = A CellTox Green Cytotoxicity Assay to monitor cytotoxicity in HEK293 cells - 24 hour (AID 1224875); further: nearly all actives have a fitted effect of over 45% in size
# How it was run: as §3
# [14] = A CellTox Green Cytotoxicity Assay to monitor cytotoxicity in HepG2 cells - 16 hour (AID 1224876); further: nearly all actives have a fitted effect of over 45% in size; further: potency means the concentration at half of the fitted maximal effect
# How it was run: (§6)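 HepG2 cells, 600/well, preincubated 5 h with CellTox Green dye, then exposed to Tox21 compounds in DMSO at 37 C for up to 40 h. Dead-cell DNA fluorescence read at the indicated time point.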
# [15] = qHTS RealTime-Glo MT Cell Viability Assay in HepG2 cells - 32 hour (AID 1224877); further: nearly all actives have a fitted effect of over 55% in size; further: potency means the concentration at half of the fitted maximal effect
# How it was run: as §1
# [16] = A CellTox Green Cytotoxicity Assay to monitor cytotoxicity in HepG2 cells - 24 hour (AID 1224878); further: nearly all actives have a fitted effect of over 45% in size; further: potency means the concentration at half of the fitted maximal effect
# How it was run: as §6
# [17] = A CellTox Green Cytotoxicity Assay to monitor cytotoxicity in HepG2 cells - 40 hour (AID 1224879); further: nearly all actives have a fitted effect of over 40% in size; further: potency means the concentration at half of the fitted maximal effect
# How it was run: as §6
# [18] = qHTS RealTime-Glo MT Cell Viability Assay in HEK293 cells - 0 hour (AID 1224880)
# How it was run: as §5
# [19] = qHTS RealTime-Glo MT Cell Viability Assay in HEK293 cells - 16 hour (AID 1224872); further: nearly all actives have a fitted effect of over 50% in size; further: potency means the concentration at half of the fitted maximal effect
# How it was run: as §2
smiles,measurement,setting,value
CC(C)(O)CCC(C)(C)O,Potency,[1],inactive
same,Potency,[2],inactive
same,Potency,[3],inactive
same,Potency,[4],inactive
same,"activity change, positive = activation",[5]; at 92.4 µM (top of the series),-1.25% (inactive)
same,Potency,[6],inactive
same,Potency,[7],inactive
same,Potency,[8],inactive
same,Potency,[9],inactive
same,Potency,[10],inactive
same,Potency,[11],inactive
same,max response,[12],-3.66% (inactive)
same,Potency,[13],inactive
same,Potency,[14],inactive
same,Potency,[15],inactive
same,Potency,[16],inactive
same,Potency,[17],inactive
same,Potency,[18],inactive
CC(C)(C)NCC(O)COc1ccccc1OCC1CCCO1 (centres undefined),Potency,[1],inactive
same,Potency,[3],inactive
same,Potency,[4],inactive
same,"activity change, positive = activation",[5]; at 42.5 µM (top of the series),4.72% (inactive)
same,Potency,[6],inactive
same,Potency,[7],inactive
same,Potency,[8],inactive
same,Potency,[9],inactive
same,Potency,[10],inactive
same,Potency,[19],inactive
same,Potency,[11],inactive
same,max response,[12],0.952% (inactive)
same,Potency,[13],inactive
same,Potency,[15],inactive
same,Potency,[16],inactive
same,Potency,[17],inactive
same,Potency,[18],inactive
Oc1c(Cl)cc(Cl)c(Cl)c1Cc1c(O)c(Cl)cc(Cl)c1Cl,Potency,[1],19.4 µM (active) and 19.5 µM (active)
same,Potency,[3],25.2 µM (active) and 40.1 µM (active)
same,Potency,[4],3.05 µM (active) and 2.73 µM (active) and 3.35 µM (active)
same,"activity change, positive = activation",[5]; at 42.5 µM (top of the series),-49.7% (inactive)
same,"activity change, positive = activation",[5]; at 92.4 µM (top of the series),-37.2% (inactive) and -60.8% (inactive)
same,Potency,[6],inactive
same,Potency,[7],3.08 µM (active) and 5.49 µM (active)
same,Potency,[8],inactive
same,Potency,[9],inactive and 38.9 µM (active)
same,Potency,[10],48.9 µM (active) and 49 µM (active) and inactive
same,Potency,[19],inactive
same,Potency,[11],inactive
same,Potency,[12],2.45 µM (active) and 3.89 µM (active)
same,Potency,[15],inactive and 21.9 µM (active)
same,Potency,[16],inactive and 38.9 µM (active)
same,Potency,[17],21.8 µM (active) and 38.9 µM (active)
same,Potency,[18],inactive
CCN(CC)C(=S)SSC(=S)N(CC)CC,Potency,[1],355 nM (active) and inactive
same,Potency,[3],inactive
same,Potency,[4],243 nM (active) and 55.8 nM (active) and 298 nM (active)
same,"activity change, positive = activation",[5]; at 42.5 µM (top of the series),-68.2% (inactive)
same,"activity change, positive = activation",[5]; at 92.4 µM (top of the series),-75.7% (inactive) and -76.4% (inactive)
same,Potency,[7],174 nM (active) and 89.1 nM (active) and 13.4 µM (active)
same,Potency,[8],inactive
same,Potency,[9],100 nM (active)
same,Potency,[10],155 nM (active) and 5.62 µM (active) and 84.9 nM (active)
same,Potency,[19],89.1 nM (active) and 13.4 µM (active)
same,Potency,[11],44.7 µM (active)
same,Potency,[12],174 nM (active) and 656 nM (active) and 13.4 µM (active)
same,Potency,[14],50.1 µM (active) and inactive
same,Potency,[16],158 nM (active) and 95.2 nM (active)
same,Potency,[17],100 nM (active)
same,Potency,[18],inactive
CC(=O)Nc1ccc(C(=O)CCl)cc1,Potency,[1],inactive and 11 µM (active)
same,Potency,[2],inactive
same,Potency,[7],inactive and 24.5 µM (active)
same,Potency,[8],inactive
same,Potency,[10],inactive and 15.5 µM (active)
same,Potency,[19],inactive and 13.8 µM (active)
same,Potency,[11],inactive
same,Potency,[12],21.9 µM (active)
same,max response,[12],19.7% (inactive)
same,Potency,[14],inactive
same,Potency,[15],inactive and 21.9 µM (active)
same,Potency,[16],inactive and 21.9 µM (active)
same,Potency,[17],inactive and 19.5 µM (active)
same,Potency,[18],inactive
O=C(Cl)c1cccc(C(=O)Cl)c1,Potency,[1],inactive
same,Potency,[3],inactive
same,Potency,[6],inactive
same,Potency,[7],inactive
same,Potency,[8],inactive
same,Potency,[10],inactive
same,Potency,[11],inactive
same,max response,[12],7.93% (inactive) and 0.091% (inactive)
same,Potency,[13],inactive
same,Potency,[16],inactive
same,Potency,[17],inactive
same,Potency,[18],inactive

# Source: PubChem BioAssay (Tox21)
